Measured values from PubChem BioAssay (NCI).
This is part of a sample that, as a whole, favours compounds with a hit. Of some 83,000 tested, about 20% had one in any assay.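 Plates (96-well) were seeded with cells, treated with compound at one concentration, and incubated for 48 hours before percent growth was determined.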 A number with no mark means an inactive call. Activity calls are given as the source filed them. Rule for the calls: active = growth percent below 10; inactive = the rest.

Key:
Test in all cases: NCI-60 one-dose screen, 48 h (100 = growth as untreated, 0 = no growth, -100 = all killed)
Conditions in all cases: 10 µM unless noted
SK-MEL-2 melanoma = tested on: SK-MEL-2 melanoma
EKVX NSCLC = tested on: EKVX NSCLC
SN12C renal = tested on: SN12C renal
UO-31 renal = tested on: UO-31 renal
TK-10 renal = tested on: TK-10 renal
ACHN renal = tested on: ACHN renal
CAKI-1 renal = tested on: CAKI-1 renal
A498 renal = tested on: A498 renal
CCRF-CEM leukemia = tested on: CCRF-CEM leukemia
MOLT-4 leukemia = tested on: MOLT-4 leukemia

Structure (SMILES)	growth (SK-MEL-2 melanoma)	growth (EKVX NSCLC)	growth (SN12C renal)	growth (UO-31 renal)	growth (TK-10 renal)	growth (ACHN renal)	growth (CAKI-1 renal)	growth (A498 renal)	growth (CCRF-CEM leukemia)	growth (MOLT-4 leukemia)
O=C1c2ccccc2C(=O)c2c1oc1ccc3ccccc3c21	101%	72.6%	83.2%	61%	169%	79.4%	90.3%	88.5%	94.8%	104%
COc1cc2nccc(Oc3ccc(NC(=O)C4(C(=O)Nc5c(F)cc(F)cc5F)CC4)cc3)c2cc1Oc1ccc(N)cn1	81.5%	45.2%	30.6%	45.3%	84.5%	50.9%	65.6%	-6.52% (active)	70.9%	38.5%
OC(c1cc2cc(Cl)ccc2c2cc(C(F)(F)F)ccc12)C1CCCCN1 (centres undefined)	-92% (active)	-40.4% (active)	-62.8% (active)	-88.2% (active)	-96.4% (active)	-78.2% (active)	-74.2% (active)	27.2%	-61.2% (active)	-69.3% (active)
Nc1ccc(N(O)/C=C2\C=CC=CC2=O)cc1N	108%	96.4%	101%	62.5%	133%	76.3%	100%	88.9%	57.6%	73%
COc1ccc(/C=c2\c(=O)n(-c3ccccc3)c3nn4c(n23)=NNC42CCCCC2)cc1	108%	91.8%	98.5%	63.2%	159%	90.5%	85.6%	93.4%	101%	98.8%
CCN(C(=O)Nc1cccc2ccccc12)c1ccccc1	108%	95.9%	103%	73%	108%	99.5%	99.9%	90.2%	109%	72.6%
O=C(c1ccccc1)N(CCCCl)C(=O)N(CCCCl)C(=O)c1ccccc1	103%	81%	94.6%	73.4%	96.8%	90.9%	74.9%	79.5%	99.7%	84.4%
C/C(=N\NC(=S)N1CCCCC1)c1ccccn1	34.3%	-4.33% (active)	21%	-13.6% (active)	22.4%	17.3%	-4% (active)	-13.5% (active)	8.62% (active)	-3.73% (active)
O=C1c2ccccc2C2N1CCC1CCc3ccccc3N12 (centres undefined)	99.7%	104%	94.8%	55.1%	108%	99.3%	88.4%	75.5%	105%	101%
C#CC[C@@H]1C[C@]2(C)[C@H]3CC=C4[C@H]5[C@@H](C)[C@H](C)CC[C@]5(C(=O)NCCCCCCCCN)CC[C@@]4(C)[C@]3(C)CC[C@H]2C(C)(C)[C@H]1OC(C)=O	104%	95%	76.1%	67.2%	80.5%	85.8%	-69.7% (active)	94.5%	-34.6% (active)	-19.8% (active)
Oc1ccc(CCCCCCc2ccc(O)cc2)cc1	89.2%	74.5%	69.6%	25.6%	84.9%	-4.64% (active)	16.8%	103%	18.5%	106%
COc1cc2c(cc1I)-c1c(cc(OC)c(OC)c1OC)CC[C@@H]2NC(C)=O	18.7%	44.6%	26.2%	29.5%	59%	33.2%	8.95% (active)	-30.6% (active)	22.4%	24.3%
COc1cc(C2Nc3ccccc3S2)cc(CN2CCOCC2)c1O (centres undefined)	64.4%	102%	91.9%	45.6%	84.7%	88.3%	74%	73.3%	80.1%	25.3%
CNCc1ccccc1CN(CC(=O)Nc1ccc2c(c1)CC1(C2)C(=O)Nc2ncccc21)C(=O)C(C)(C)C (centres undefined)	104%	100%	103%	88.1%	103%	107%	91.6%	122%	116%	103%
CCCCOc1ncnc2nc[nH]c12	104%	112%	102%	99.7%	101%	101%	106%	97%	113%	91.9%
CCCc1cc2c(cc1CN(Cc1cc3c(cc1CCC)OCO3)C(=N)OCC)OCO2	81.3%	75%	80%	67.3%	72.9%	90.4%	83.5%	97.6%	80.4%	93.5%
C[C@]12CCc3nc(Nc4ccc(O)cc4)sc3C1=CC[C@@H]1[C@@H]2CC[C@]2(C)/C(=N/NC(N)=S)CC[C@@H]12	-13.5% (active)	-19.1% (active)	-46.7% (active)	-42% (active)	-7.19% (active)	-72.4% (active)	-36.2% (active)	93.1%	-7.49% (active)	-5.84% (active)
O=C(c1ccc(C(F)(F)F)c(Cl)c1)N(Cc1ccc(Cl)cc1)c1ccc(-c2cc(C(F)(F)F)[nH]n2)c(O)c1	-18.3% (active)	0.0577% (active)	14.6%	5.66% (active)	5.25% (active)	3.03% (active)	1.19% (active)	-21.4% (active)	10.4%	9.19% (active)
C#CC[C@@H]1C[C@]2(C)[C@H]3CC[C@@H]4[C@H]5C(C(=C)C)CC[C@]5(C(=O)NCCCN5CCN(CCCN)CC5)CC[C@@]4(C)[C@]3(C)CC[C@H]2C(C)(C)[C@H]1OC(C)=O (some centres undefined)	-18.1% (active)	51.9%	-84.4% (active)	-95.3% (active)	-91.5% (active)	-97.8% (active)	-96.1% (active)	98.6%	-29.6% (active)	-28.3% (active)
CN(CCO)c1ccc(N2Cc3ccccc3OC3=C2C(=O)c2c(O)ccc(O)c2C3=O)cn1	-54.4% (active)	-38.5% (active)	-90.9% (active)	-100% (active)	-98.5% (active)	-100% (active)	–	-48.2% (active)	-12.2% (active)	-30.6% (active)
CCCCN(CCCC)CCC(O)c1cc2ccc(C(F)(F)F)cc2c2cc(C(F)(F)F)ccc12 (centres undefined)	55%	70%	46.9%	19.6%	74.4%	49.9%	–	56.4%	36.2%	28.7%
COCCCNCC(=O)Nc1c(C)cccc1C	112%	104%	104%	88.4%	113%	102%	105%	110%	98.6%	103%
COc1cc(Cn2c(-c3ccccc3)cc3c2-c2oncc2CC3)cc(OC)c1OC	31.4%	38.3%	49.3%	4.35% (active)	47.1%	48.2%	–	2.81% (active)	16.9%	14.1%
Nc1n[nH]c2ccc([C@@H]3Nc4c(F)cc5[nH]ncc5c4[C@H]4C5CCC(C5)[C@@H]34)cc12 (some centres undefined)	53.7%	31.7%	22.6%	28.2%	61%	22.7%	–	-28.6% (active)	18.1%	22.9%
CCOC(=O)c1ccc(NCCC(=O)O)cc1	96.7%	122%	108%	83.1%	101%	103%	–	113%	97.6%	87.2%
COC(=O)c1ccc(NC(N)=NCCC(C)(C)c2ccc(C(F)(F)F)cc2)nc1	70.3%	20.3%	53.4%	34.2%	49.6%	65.2%	–	51.8%	34.2%	4.23% (active)
